The values below come from PubChem BioAssay (NCI).

This is part of a sample that, as a whole, favours compounds with a hit. Of some 83,000 tested, about 20% had one in any assay.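 Cell lines were cultured in 96-well plates, exposed to a single compound concentration, and assessed for percent growth 48 hours later.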 Values without a mark were called inactive. Calls of active or inactive are those of the source.

This test concerns SK-MEL-28 melanoma. The experiment in a line: NCI-60 one-dose screen, 48 h (100 = growth as untreated, 0 = no growth, -100 = all killed). As to conditions: 10 µM unless noted. Here is the method:
Growth inhibition of the SK-MEL-28 human tumor cell line is measured as a screen for anti-cancer activity. Cells are grown in 96 well plates and exposed to the test compound for 48 hours. Compounds are tested at a single concentration, which is 10^-5 M for most compounds. The reported endpoint is percent growth (GI% or GIPRCNT), where numbers from 0 - 100% represent growth inhibition, and numbers from -100% - 0 represent cell death. For example, a value of 40 represents 60% growth inhibition. A value of 0 means no net growth occurred over the course of the experiment. A value of -40 indicates 40% of cells at the beginning of the experiment died by the end of the experiment. A value of -100 means all cells are dead at the end of the experiment.
NCI-60 Human Tumor Cell Lines Screen was performed using the standard one-dose NCI protocol, which is described in more detail at https://dtp.cancer.gov/discovery_development/nci-60/default.htm.
Compounds with GIPRCNT values below 10 were considered active. Activity score was based on GIPRCNT using the following formula: […]
Score is 0 for GIPRCNT values of 100 or above, 50 for GIPRCNT values of 0, and 100 for GIPRCNT values of -100.
As to `COc1c(N2CC3CCCNC3C2)c(F)cc2c(=O)c(C(=O)N/N=C/c3ccc(N(C)C)cc3)cn(C3CC3)c12` (stereo not given), the growth is 97.8%.

As to `COc1cc2nc(Cl)nc(Nc3cccc(C4=Nc5c(N)nc(N)nc5NC(c5ccc6c(c5)OCO6)C4)c3)c2cc1OC` (stereo not given), the growth was 106%.

Regarding `NC(N)=Nc1ccc(Oc2cccc(NC(N)=Nc3ccc(Cl)c(C(F)(F)F)c3)c2)cn1`, the growth is 61.6%.

Regarding `COc1ccc(-c2nc3ccc(-c4nnc(SCC(=O)Nc5ccc(C(=O)/C=C/c6ccc(Cl)cc6)cc5)o4)cc3[nH]2)cc1`, the growth was 101%.

`COc1ccc(NC(=O)Nc2ccc3c(ccn3C(=O)c3cccc(F)c3)c2)cc1`: the growth is 87.2%.

On to `O=C(CSc1nc2ccccc2c(=O)n1-c1ccc(Cl)cc1)N/N=C/c1ccc(N2CCCCC2)cc1`, for which the growth was 84.8%.

As to `Cc1ccc(C2=Nn3c(nnc3-c3ccccc3)SC2)cc1`, the growth was 76.2%.

As to `COc1ccc(NC(=O)CSc2nnc(-c3ccc4nc(-c5ccc(OC)c(OC)c5)[nH]c4c3)o2)cc1OC`, the growth is 97%.

Consider `COc1ccc(NCc2cn(-c3ccc(C(=O)O)cc3)nc2-c2cc(C(F)(F)F)cc(C(F)(F)F)c2)cc1`, for which the growth was 107%.

Consider `Cc1ccc(NC(=O)c2ccc(CN3CCOCC3)c(C(F)(F)F)c2)cc1Oc1ccc(-c2[nH]nc3ncnc(N)c23)cc1`, for which the growth was 47.8%.

Turning to `COc1ccc2c(c1)c(CC(=O)[Se]CC#N)c(C)n2C(=O)c1ccc(Cl)cc1`, the growth is 37.6%.

In the case of `Cc1cc2nc(C(Cl)Cl)nc(-c3cccs3)n2n1`, the growth is 14.6%.

For the molecule `C=CCn1c(SCC(=O)Nc2ccc(C(=O)/C=C/c3ccc(C)cc3)cc2)nnc1-c1c[nH]c2ccccc12`, the growth is 96%.

`COc1ccc(Cn2cc3c(c2-c2cc(OC)c(OC)c(OC)c2)CCc2c(CN4CCCC4)noc2-3)cc1`: the growth was 60.9%.

With `O=C1Nc2ccccc2/C1=C/c1ccc(CO)n1-c1ccc(Cl)cc1`, the growth was 57.7%.

On to `CC(C)(C)n1cc(-c2ccnc(NCCCNS(=O)(=O)c3cccc(F)c3)n2)c(-c2ccc(Cl)c(O)c2)n1`, for which the growth is 95.4%.

As for `O=C1[C@@H]2Cc3c([nH]c4ccccc34)[C@H](c3c(Cl)cccc3Cl)N2C(=O)CN1C1CCN(CC2CCCCC2)CC1`, the growth was 93.9%.

Consider `CNC(=O)c1c(NC(=O)c2ccccc2C(F)(F)F)sc2c1CCC(=O)C2`, for which the growth is 45.4%.

For `O=C(Nc1cccc(C(F)(F)F)c1)c1cc(-c2ccc(F)cc2F)ccc1O`, the growth was 24.6%.

Consider `CC(O)c1cc2ccccc2c(=O)o1` (stereo not given), for which the growth is 101%.

For the molecule `O=C(CN1CCN(c2cc(=O)n(-c3ccccc3)c3ccccc23)CC1)Nc1cccc(C(F)(F)F)c1`, the growth was 75.1%.

Regarding `O=C1CCCc2nc(Nc3ccc(S(=O)(=O)Nc4ccc([N+](=O)[O-])cc4)cc3)ncc21`, the growth is 106%.

Turning to `NC(N)=Nc1ccc(Oc2cccc(NC(N)=Nc3ccc(I)cc3F)c2)cn1`, the growth is 71.9%.

For `COc1cc2nc(Cl)nc(Nc3cccc(C4=Nc5c(N)nc(N)nc5NC(c5ccc(Cl)cc5)C4)c3)c2cc1OC` (stereo not given), the growth is 73.9%.

In the case of `Cc1ccc2c(c1)Oc1nc(N)c(C#N)c(N)c1C2Sc1ccc(F)cc1` (stereo not given), the growth is -98.9% (active).

In the case of `CC1=NC2=NN3C(=NN2C(c2ccccc2)=C1)N=NC(c1ccc(Br)cc1)=C3c1ccc(Br)cc1`, the growth is 105%.

In the case of `CCCn1cnc2c(c1=N)C(c1ccc(F)cc1)c1sc3c(C)cccc3c1O2` (stereo not given), the growth was 45.1%.

As to `CCC(CC)N1C(=O)/C(=c2\sc3n(c2=O)NC2C(N=3)N(CC)C(=O)N2CC)c2ccccc21` (stereo not given), the growth is 57%.

Take `NC(N)=Nc1ccc(Nc2cccc(Nc3ccc(Cl)c(C(F)(F)F)c3)c2)cn1`: the growth was 40.3%.

As for `Cn1cc(-c2cc(N)n3nc(-c4cn(C)c5ccccc45)cc3n2)c2ccccc21`, the growth is 95.1%.

`O=S(=O)(NCCCNc1nccc(-c2[nH]c(-c3ccccc3)nc2-c2ccc(Cl)c(O)c2)n1)c1cccc(F)c1`: the growth is 25.3%.

As for `Cc1occc1-c1nc2s/c(=C/c3ccc(-c4cc(C(F)(F)F)ccc4Cl)o3)c(=O)n2n1`, the growth is 112%.

For the molecule `COc1ccc([C@@H]2[C@@H](O)C(=O)N2c2cc(OC)c(OC)c(OC)c2)cc1F`, the growth was 68.6%.

As for `C=C1CC[C@@H]2[C@](C)(CO)[C@H](O)CC[C@@]2(C)[C@@H]1C/C(O)=C1\CCOC1=O`, the growth is 108%.

Turning to `Cc1c(Cl)cccc1S(=O)(=O)Nc1ccc2c(c1)C(=O)N(C1CCC(=O)NC1=O)C2=O` (stereo not given), the growth was 97.8%.

As to `CN1CCN(Cc2ccc(NC(=O)c3cncc(C#Cc4cnc5ccc(N6CCN(C)CC6)nn45)c3)cc2C(F)(F)F)CC1`, the growth is 82%.

Turning to `CC1=NC2=NC(=O)/C(=C3/N=C(C)C=C(c4ccccc4)N3N)NN2C(c2ccccc2)=C1`, the growth was 109%.

In the case of `O=C(Cn1cc[n+](CC(=O)c2ccc(-c3ccccc3)cc2)c1)Nc1cccc2cccnc12`, the growth was 74.9%.

For `COc1cc2nc(Cl)nc(Nc3cccc(C4=Nc5c(N)nc(N)nc5NC(c5ccc(F)cc5)C4)c3)c2cc1OC` (stereo not given), the growth is 94.6%.

Regarding `CCC1=Cc2cc(OC)ccc2OC12C=Cc1cc(OC)ccc1O2` (stereo not given), the growth is 56.6%.
